# Key:
# Assay in all cases: DAPPL (digital affinity profiling via proximity ligation, sequencing); 10 mM Tris-HCl pH 7.5, 50 mM NaCl, 1 mM DTT, 4% glycerol, room temperature, 30 min; GST-TFs on glutathione beads, 16-mer random dsDNA library, 0.1% formaldehyde crosslink after washing; high values mean tight binding
# FEV = target: T1, FEV (Homo sapiens, UniProt Q99581 1-238); settings: protein: recombinant; tags: N-terminal GST; dsDNA, one strand shown
# T1 sequence: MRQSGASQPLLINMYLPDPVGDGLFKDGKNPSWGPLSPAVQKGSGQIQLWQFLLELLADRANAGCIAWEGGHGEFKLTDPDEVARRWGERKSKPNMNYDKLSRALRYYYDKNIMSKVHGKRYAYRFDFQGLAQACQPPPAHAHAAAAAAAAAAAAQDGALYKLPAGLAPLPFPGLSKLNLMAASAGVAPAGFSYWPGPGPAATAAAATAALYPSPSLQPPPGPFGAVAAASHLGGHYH
# Method in brief: (§1)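 In yeast, human transcription factors were expressed with a GST fusion, then pulled down on glutathione beads and given DNA barcodes. Pooled with a tag-only sample, they were exposed to 200 nmole of a 16-mer random double-stranded DNA library (Tris/NaCl/DTT/glycerol buffer, room temperature, 30 min), washed, crosslinked with 0.1% formaldehyde, proximity-ligated using BsaI/T4 ligase for 1 h at 37 °C, PCR-amplified and read on an Illumina NextSeq500. Each hexamer's frequency of reads for a factor, divided by the matching frequency for the tag-only sample, gives the binding signal.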
# ETV5 = ETV5 (Homo sapiens, UniProt P41161 1-510); settings: protein: recombinant; tags: N-terminal GST; dsDNA, one strand shown
# Sequence of ETV5 (P41161 whole entry): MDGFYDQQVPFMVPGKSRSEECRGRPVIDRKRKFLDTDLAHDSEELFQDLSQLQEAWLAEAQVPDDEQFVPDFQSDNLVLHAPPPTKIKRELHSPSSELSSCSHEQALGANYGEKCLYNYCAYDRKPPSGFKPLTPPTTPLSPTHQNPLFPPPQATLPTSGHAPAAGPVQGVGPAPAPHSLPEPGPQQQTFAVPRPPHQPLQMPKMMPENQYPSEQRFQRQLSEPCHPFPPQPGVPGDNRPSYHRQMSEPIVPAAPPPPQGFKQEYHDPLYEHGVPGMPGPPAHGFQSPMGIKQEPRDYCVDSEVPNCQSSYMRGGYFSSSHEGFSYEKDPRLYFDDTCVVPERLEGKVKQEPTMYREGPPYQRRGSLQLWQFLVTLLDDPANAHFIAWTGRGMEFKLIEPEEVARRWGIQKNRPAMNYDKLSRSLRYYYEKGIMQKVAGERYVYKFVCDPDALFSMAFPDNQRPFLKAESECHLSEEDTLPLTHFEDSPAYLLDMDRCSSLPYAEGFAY
# Method in brief: as §1
# HSF1 = HSF1 (Homo sapiens, UniProt Q00613 1-529); settings: protein: recombinant; tags: N-terminal GST; chain copies: 3; dsDNA, one strand shown
# Sequence of HSF1 (Q00613 whole entry): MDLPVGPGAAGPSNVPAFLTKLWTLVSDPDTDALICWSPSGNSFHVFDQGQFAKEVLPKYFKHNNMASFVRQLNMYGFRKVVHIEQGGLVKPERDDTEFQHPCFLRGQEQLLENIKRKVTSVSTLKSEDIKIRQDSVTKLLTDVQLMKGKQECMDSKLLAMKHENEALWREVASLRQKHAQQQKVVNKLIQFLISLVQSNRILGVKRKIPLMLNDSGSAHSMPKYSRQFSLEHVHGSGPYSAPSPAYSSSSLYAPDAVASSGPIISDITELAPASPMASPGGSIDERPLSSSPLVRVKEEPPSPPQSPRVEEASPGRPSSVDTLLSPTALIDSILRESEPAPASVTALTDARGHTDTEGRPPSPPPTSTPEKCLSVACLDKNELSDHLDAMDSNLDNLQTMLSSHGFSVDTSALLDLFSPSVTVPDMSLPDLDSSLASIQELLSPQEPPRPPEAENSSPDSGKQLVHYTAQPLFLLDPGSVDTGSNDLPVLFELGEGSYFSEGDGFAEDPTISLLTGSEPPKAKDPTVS
# Method in brief: as §1
# SPIC = target: T2, SPIC (Homo sapiens, UniProt Q8N5J4 1-248); settings: protein: recombinant; tags: N-terminal GST; dsDNA, one strand shown
# T2 sequence: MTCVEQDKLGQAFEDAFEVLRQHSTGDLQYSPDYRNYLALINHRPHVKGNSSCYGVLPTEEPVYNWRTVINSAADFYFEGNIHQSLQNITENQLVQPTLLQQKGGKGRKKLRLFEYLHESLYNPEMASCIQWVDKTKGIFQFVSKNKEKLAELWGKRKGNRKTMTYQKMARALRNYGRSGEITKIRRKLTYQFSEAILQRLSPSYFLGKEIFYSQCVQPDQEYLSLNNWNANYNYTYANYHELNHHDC
# Method in brief: as §1
# ELF4 = ELF4 (Homo sapiens, UniProt Q99607 1-663); settings: protein: recombinant; tags: N-terminal GST; dsDNA, one strand shown
# Sequence of ELF4 (Q99607 whole entry): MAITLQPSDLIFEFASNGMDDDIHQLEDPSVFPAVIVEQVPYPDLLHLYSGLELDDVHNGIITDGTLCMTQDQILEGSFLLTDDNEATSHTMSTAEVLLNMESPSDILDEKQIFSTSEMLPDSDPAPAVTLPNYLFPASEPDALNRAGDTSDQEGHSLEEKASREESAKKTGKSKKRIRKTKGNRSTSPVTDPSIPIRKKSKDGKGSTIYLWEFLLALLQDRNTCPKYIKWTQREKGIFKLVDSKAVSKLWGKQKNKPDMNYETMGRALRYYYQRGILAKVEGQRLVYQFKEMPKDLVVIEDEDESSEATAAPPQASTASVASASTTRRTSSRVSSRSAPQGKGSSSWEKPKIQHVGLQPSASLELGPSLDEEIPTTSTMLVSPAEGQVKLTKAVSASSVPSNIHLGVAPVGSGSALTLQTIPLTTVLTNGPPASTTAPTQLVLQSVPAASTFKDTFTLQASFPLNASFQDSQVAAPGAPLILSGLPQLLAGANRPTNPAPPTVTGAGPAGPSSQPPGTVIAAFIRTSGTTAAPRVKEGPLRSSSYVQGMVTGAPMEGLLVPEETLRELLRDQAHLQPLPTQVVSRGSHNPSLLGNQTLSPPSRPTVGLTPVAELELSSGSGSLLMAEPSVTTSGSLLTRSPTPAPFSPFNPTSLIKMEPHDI
# Method in brief: as §1
# ELK4 = target: T3, ELK4 (Homo sapiens, UniProt P28324-2 1-405); settings: protein: recombinant; tags: N-terminal GST; dsDNA, one strand shown
# T3 sequence: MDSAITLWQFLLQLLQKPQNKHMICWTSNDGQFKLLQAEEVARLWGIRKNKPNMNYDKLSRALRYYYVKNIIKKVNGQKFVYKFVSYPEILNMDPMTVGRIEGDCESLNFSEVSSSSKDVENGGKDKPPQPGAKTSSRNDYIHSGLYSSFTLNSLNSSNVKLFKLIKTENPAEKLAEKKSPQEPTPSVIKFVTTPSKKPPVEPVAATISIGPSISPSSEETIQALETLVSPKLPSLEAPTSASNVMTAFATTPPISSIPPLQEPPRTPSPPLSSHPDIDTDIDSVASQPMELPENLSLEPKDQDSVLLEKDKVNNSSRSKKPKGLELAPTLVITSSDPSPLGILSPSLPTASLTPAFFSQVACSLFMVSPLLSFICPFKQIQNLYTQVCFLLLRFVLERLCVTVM
# Method in brief: as §1
# ETV2 = target: T4, ETV2 (Homo sapiens, UniProt O00321 1-342); settings: protein: recombinant; tags: N-terminal GST; dsDNA, one strand shown
# T4 sequence: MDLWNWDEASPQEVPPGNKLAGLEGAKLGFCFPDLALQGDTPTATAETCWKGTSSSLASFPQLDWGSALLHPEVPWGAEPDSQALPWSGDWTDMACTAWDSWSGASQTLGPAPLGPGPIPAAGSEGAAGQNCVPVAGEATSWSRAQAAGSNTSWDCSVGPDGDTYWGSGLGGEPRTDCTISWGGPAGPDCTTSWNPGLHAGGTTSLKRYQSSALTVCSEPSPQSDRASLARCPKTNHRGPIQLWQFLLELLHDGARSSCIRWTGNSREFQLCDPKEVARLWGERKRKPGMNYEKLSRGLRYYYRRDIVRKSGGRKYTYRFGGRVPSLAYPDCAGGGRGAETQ
# Method in brief: as §1
# ELF3 = target: T5, ELF3 (Homo sapiens, UniProt P78545 1-371); settings: protein: recombinant; tags: N-terminal GST; dsDNA, one strand shown
# T5 sequence: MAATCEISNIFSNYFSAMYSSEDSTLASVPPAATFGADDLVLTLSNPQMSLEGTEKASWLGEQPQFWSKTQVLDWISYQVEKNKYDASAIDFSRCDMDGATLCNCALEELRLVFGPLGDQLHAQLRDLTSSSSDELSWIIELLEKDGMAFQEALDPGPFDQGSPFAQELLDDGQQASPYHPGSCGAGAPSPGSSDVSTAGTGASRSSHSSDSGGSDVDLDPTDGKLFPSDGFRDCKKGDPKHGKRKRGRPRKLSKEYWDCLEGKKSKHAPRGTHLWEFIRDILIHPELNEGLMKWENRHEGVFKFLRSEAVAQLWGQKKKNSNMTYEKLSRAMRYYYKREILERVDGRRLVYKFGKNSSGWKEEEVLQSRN
# Method in brief: as §1
# CRX = CRX (Homo sapiens, UniProt O43186 1-299); settings: protein: recombinant; tags: N-terminal GST; dsDNA, one strand shown
# Sequence of CRX (O43186 whole entry): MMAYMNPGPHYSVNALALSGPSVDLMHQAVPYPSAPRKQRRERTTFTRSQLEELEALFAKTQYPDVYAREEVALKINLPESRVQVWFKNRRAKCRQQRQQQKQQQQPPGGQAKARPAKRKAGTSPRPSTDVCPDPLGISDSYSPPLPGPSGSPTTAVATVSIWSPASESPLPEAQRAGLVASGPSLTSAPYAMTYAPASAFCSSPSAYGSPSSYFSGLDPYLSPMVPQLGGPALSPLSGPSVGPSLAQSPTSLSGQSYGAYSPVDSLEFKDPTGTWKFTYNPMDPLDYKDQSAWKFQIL
# Method in brief: as §1
# ETV1 = ETV1 (Homo sapiens, UniProt P50549 1-477); settings: protein: recombinant; tags: N-terminal GST; dsDNA, one strand shown
# Sequence of ETV1 (P50549 whole entry): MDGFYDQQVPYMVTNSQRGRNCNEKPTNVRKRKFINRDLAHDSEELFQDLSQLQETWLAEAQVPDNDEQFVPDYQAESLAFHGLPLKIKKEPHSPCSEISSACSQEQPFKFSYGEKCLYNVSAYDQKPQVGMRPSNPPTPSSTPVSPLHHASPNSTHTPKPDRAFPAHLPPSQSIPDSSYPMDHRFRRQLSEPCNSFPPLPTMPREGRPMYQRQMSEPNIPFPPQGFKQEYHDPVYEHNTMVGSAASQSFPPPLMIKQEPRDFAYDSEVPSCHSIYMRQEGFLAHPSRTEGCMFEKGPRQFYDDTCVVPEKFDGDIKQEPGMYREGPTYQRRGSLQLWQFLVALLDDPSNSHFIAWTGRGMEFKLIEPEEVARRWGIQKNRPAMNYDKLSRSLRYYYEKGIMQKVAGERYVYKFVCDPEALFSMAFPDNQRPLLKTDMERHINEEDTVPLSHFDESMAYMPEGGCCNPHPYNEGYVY
# Method in brief: as §1
# ERF = target: T6, ERF (Homo sapiens, UniProt P50548 1-548); settings: protein: recombinant; tags: N-terminal GST; dsDNA, one strand shown
# T6 sequence: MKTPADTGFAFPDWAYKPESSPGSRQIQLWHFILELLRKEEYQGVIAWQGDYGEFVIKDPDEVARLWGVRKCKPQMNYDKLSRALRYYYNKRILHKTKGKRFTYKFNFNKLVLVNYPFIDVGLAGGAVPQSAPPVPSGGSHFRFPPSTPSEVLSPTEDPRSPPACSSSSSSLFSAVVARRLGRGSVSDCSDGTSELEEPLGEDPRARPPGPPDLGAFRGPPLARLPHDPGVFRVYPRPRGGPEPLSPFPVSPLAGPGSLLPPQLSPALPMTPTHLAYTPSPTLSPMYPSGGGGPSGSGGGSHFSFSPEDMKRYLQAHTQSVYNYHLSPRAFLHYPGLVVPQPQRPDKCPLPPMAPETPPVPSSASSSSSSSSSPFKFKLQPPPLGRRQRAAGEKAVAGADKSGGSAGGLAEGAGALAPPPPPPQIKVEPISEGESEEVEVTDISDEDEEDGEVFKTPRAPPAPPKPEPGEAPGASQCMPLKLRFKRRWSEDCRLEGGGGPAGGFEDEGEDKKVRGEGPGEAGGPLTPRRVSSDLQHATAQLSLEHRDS
# Method in brief: as §1
# ETV3L = target: T7, ETV3L (Homo sapiens, UniProt Q6ZN32 1-361); settings: protein: recombinant; tags: N-terminal GST; dsDNA, one strand shown
# T7 sequence: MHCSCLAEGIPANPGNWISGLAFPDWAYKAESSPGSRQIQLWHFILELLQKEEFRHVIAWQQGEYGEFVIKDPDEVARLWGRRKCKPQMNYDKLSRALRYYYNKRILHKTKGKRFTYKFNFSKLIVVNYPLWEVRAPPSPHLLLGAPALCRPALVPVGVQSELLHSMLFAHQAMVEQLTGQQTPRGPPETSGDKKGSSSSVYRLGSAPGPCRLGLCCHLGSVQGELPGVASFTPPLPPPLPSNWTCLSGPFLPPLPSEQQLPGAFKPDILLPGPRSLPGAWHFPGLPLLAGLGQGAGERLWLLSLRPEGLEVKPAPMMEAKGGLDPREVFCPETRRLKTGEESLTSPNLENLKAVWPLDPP
# Method in brief: as §1
# ETS2 = target: T8, ETS2 (Homo sapiens, UniProt P15036 1-469); settings: protein: recombinant; tags: N-terminal GST; dsDNA, one strand shown
# T8 sequence: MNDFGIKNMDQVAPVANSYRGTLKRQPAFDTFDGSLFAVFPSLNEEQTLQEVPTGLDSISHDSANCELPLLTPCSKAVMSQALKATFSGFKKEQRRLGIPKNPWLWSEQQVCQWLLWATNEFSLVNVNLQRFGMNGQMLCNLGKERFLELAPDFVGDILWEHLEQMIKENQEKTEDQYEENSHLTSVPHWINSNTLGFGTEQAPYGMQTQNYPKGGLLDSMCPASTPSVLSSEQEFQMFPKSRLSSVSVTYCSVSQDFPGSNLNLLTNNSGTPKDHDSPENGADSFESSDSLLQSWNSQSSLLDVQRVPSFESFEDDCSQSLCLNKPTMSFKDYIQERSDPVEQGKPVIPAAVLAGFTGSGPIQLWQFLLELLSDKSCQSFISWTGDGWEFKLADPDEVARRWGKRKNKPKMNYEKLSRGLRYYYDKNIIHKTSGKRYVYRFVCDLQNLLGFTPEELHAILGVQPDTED
# Method in brief: as §1
# SPDEF = target: T9, SPDEF (Homo sapiens, UniProt O95238 1-335); settings: protein: recombinant; tags: N-terminal GST; dsDNA, one strand shown
# T9 sequence: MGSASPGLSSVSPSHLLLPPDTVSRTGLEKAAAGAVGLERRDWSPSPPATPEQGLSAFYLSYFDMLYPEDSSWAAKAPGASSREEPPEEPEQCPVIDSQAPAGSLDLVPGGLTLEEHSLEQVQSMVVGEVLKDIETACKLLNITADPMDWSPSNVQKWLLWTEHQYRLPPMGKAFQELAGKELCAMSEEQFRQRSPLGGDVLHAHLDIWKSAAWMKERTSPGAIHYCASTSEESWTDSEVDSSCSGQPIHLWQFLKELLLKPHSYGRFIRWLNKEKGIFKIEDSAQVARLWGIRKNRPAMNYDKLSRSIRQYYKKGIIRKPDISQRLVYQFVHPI
# Method in brief: as §1
# ETV7 = target: T10, ETV7 (Homo sapiens, UniProt Q9Y603 1-341); settings: protein: recombinant; tags: N-terminal GST; dsDNA, one strand shown
# T10 sequence: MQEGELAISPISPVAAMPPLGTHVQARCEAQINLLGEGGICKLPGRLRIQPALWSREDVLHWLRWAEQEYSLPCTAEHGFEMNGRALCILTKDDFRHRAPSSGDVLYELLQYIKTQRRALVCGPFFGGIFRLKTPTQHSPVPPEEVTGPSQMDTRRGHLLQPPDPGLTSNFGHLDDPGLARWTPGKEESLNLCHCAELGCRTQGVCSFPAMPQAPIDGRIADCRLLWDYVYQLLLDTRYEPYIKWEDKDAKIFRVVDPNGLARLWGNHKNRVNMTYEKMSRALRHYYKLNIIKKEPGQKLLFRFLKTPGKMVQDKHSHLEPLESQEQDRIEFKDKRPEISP
# Method in brief: as §1
# ELF5 = target: T11, ELF5 (Homo sapiens, UniProt Q9UKW6-2 1-255); settings: protein: recombinant; tags: N-terminal GST; dsDNA, one strand shown
# T11 sequence: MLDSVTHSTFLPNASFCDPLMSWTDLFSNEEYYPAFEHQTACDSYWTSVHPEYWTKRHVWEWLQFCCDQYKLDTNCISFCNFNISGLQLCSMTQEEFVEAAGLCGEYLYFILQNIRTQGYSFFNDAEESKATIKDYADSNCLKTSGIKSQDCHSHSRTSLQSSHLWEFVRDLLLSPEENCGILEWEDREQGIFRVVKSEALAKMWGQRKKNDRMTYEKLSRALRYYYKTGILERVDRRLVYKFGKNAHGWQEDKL
# Method in brief: as §1
# ETV3 = target: T12, ETV3 (Homo sapiens, UniProt P41162-2 1-143); settings: protein: recombinant; tags: N-terminal GST; dsDNA, one strand shown
# T12 sequence: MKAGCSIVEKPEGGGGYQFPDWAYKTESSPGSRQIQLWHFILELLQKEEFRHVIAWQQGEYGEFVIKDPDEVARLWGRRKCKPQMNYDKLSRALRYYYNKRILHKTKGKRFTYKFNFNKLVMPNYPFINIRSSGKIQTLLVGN
# Method in brief: as §1
# ETV6 = ETV6 (Homo sapiens, UniProt P41212 1-452); settings: protein: recombinant; tags: N-terminal GST; dsDNA, one strand shown
# Sequence of ETV6 (P41212 whole entry): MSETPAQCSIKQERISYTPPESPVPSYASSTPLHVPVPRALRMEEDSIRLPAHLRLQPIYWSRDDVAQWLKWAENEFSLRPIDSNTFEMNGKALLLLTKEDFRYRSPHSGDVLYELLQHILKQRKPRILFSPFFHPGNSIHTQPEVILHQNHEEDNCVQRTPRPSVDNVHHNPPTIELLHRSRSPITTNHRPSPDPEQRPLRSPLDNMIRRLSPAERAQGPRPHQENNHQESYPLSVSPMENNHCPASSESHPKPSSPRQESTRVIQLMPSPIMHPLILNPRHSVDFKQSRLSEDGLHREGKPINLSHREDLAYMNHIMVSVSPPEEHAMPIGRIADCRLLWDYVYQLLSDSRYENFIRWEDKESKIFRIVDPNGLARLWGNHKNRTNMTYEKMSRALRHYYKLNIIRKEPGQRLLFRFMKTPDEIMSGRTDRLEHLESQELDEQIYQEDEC
# Method in brief: as §1
sequence,measurement,setting,value
AATATA,binding signal,FEV,"1.3 fold enrichment (6-mer frequency, TF over GST control)"
same,binding signal,ETV5,"1.33 fold enrichment (6-mer frequency, TF over GST control)"
same,binding signal,HSF1,"1.38 fold enrichment (6-mer frequency, TF over GST control)"
same,binding signal,SPIC,"1.29 fold enrichment (6-mer frequency, TF over GST control)"
same,binding signal,ELF4,"1.3 fold enrichment (6-mer frequency, TF over GST control)"
same,binding signal,ELK4,"1.39 fold enrichment (6-mer frequency, TF over GST control)"
same,binding signal,ETV2,"1.35 fold enrichment (6-mer frequency, TF over GST control)"
same,binding signal,ELF3,"1.5 fold enrichment (6-mer frequency, TF over GST control)"
same,binding signal,CRX,"1.62 fold enrichment (6-mer frequency, TF over GST control)"
same,binding signal,ETV1,"1.39 fold enrichment (6-mer frequency, TF over GST control)"
same,binding signal,ERF,"1.39 fold enrichment (6-mer frequency, TF over GST control)"
same,binding signal,ETV3L,"1.31 fold enrichment (6-mer frequency, TF over GST control)"
same,binding signal,ETS2,"1.34 fold enrichment (6-mer frequency, TF over GST control)"
same,binding signal,SPDEF,"1.23 fold enrichment (6-mer frequency, TF over GST control)"
same,binding signal,ETV7,"1.36 fold enrichment (6-mer frequency, TF over GST control)"
same,binding signal,ELF5,"1.33 fold enrichment (6-mer frequency, TF over GST control)"
same,binding signal,ETV3,"1.35 fold enrichment (6-mer frequency, TF over GST control)"
same,binding signal,ETV6,"1.36 fold enrichment (6-mer frequency, TF over GST control)"
